Only some compounds are listed: those with a hit (about 13% of all), similar ones and a draw of the others.
LASV entry inh – qHTS for Inhibitors of binding or entry into cells for Lassa Virus | Potency, µM (series often up to 37.9 µM), without a hit: at the highest dose activity change, negative = inhibition, hits mostly inhibitors | actives 1.2% (n = 300,000) | Lassa virus pseudotype entry inhibition, cell reporter | AID 540256, 2011; calls by dose curve; tested in HEK293 cells; further: potency means the concentration at half of the fitted maximal effect; on the % scale 0 is the no-effect control and ±100 the full control effect; nearly all actives have a fitted effect of over 50% in size
HCV inh – qHTS Assay for Inhibitors of Hepatitis C Virus (HCV). Potency, µM (doses to about 41.8 µM), without a hit: top-dose activity change, negative = inhibition, usual class: inhibitors. Huh7.5.1 HCVcc-Cre infection, luciferase reporter, 44 h. actives 3.4% (n = 340,000); active means well fitted inhibition curve with a large enough effect; inconclusive means small, poorly fitted or top-dose-only effect, or another doubt; inactive means no such curve, though single readings can be large or run the other way; further: potency means the concentration at half of the fitted maximal effect; on the % scale 0 is the no-effect control and ±100 the full control effect
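Compounds are dispensed onto cells plated 4 h earlier at 1,000 per well, with HCVcc-Cre virus (about 0.5 moi) added next. Following 44 h of culture, luminescent signal is measured for 15 sec after 15 min with substrate at room temperature.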
Shiga inhibitor – A qHTS for Small Molecule Inhibitors of Shiga Toxin. Vero cells, Shiga toxin protein synthesis inhibition reporter. actives 9.2% (n = 290,000). inhibition, % at 38.7 µM; in the data active means inhibition mostly above about 28%, no sharp cut-off; inactive means mostly below about 43%; further: 0% is about no effect
CHX counter – Cycloheximide Counterscreen for Small Molecule Inhibitors of Shiga Toxin. cell reporter, cycloheximide protein synthesis inhibition counterscreen. actives 12% (n = 300,000). max response, %. AID 2314, 2010; in the data active means max response mostly above about 13%, no sharp cut-off; inactive means mostly below about 14%; further: read at 38.3 µM for the half of the compounds with a filed dose; 0% is about no effect
FMDV antiviral – High Throughput Screening for Foot and Mouth Disease Virus Antivirals | FMDV antiviral cell-based qHTS | Potency, µM (titrated, usually from 57.9 µM), for the others: top-dose activity change, negative = inhibition, hits mostly inhibitors | actives 1.2% (n = 410,000) | AID 1159524, 2015; calls by dose curve; tested in HEK293T cells; further: read-out not given here; potency means the concentration at half of the fitted maximal effect; on the % scale 0 is the no-effect control and ±100 the full control effect; nearly all actives have a fitted effect of over 45% in size
MARV entry inh – qHTS for inhibitors of binding or entry into cells for Marburg Virus; actives 1.8% (n = 300,000); AID 540276, 2011; Marburg virus pseudotyped entry inhibition, cell reporter; Potency, µM (highest dose often 37.8 µM), for the others: top-dose activity change, negative = inhibition, usual class: inhibitors; calls by dose curve; tested in HEK293 cells; further: potency means the concentration at half of the fitted maximal effect; on the % scale 0 is the no-effect control and ±100 the full control effect
An asterisk follows results filed as active; ? = inconclusive; . = not tested or not shown; + = active, no number; ! = repeats disagree; [ ] = another dose, or the depositor's remark.

SMILES	LASV entry inh	HCV inh	Shiga inhibitor	CHX counter	FMDV antiviral	MARV entry inh
CC(C)Nc1nc(NC(C)C)nc(N(C)N)n1	?	5.6µM*	-9	8	-8%	-26%
C=CCNc1ncnc2c1[nH]c1ccc(Cl)cc12	10µM*	?	82*	37*	?	?
Cc1ccc(/C=C/C(=O)NCc2cccs2)cc1	2µM*	-14%	139*	66*	44%	-2%
O=C(Nc1ccc(Cl)cc1)N(Cc1nc2ccccc2c(=O)[nH]1)Cc1cccs1	-7%	?	-1	-1	-28%	?
COc1ccc(C(=O)Nc2nnc(CCc3ccccc3)s2)c(OC)c1	.	?	10	2	-7%	.
O=C(/C=C/c1cccs1)NCc1cccs1	.	-4%	.	.	60%	.
Cc1cccc(C(=O)Nc2ccc(C)c(OC(=O)c3cccc(C)c3)c2)c1	.	.	193*	56*	.	4%
Cc1ccc(OCCCCn2c(CO)nc3ccccc32)cc1	-1%[46.1 µM]	-13%	18	9	0%	?
O/N=C1\CCSc2ccc(F)cc21	.	14%	58*	33*	-13%	.
CCCCC(=O)NC(c1ccc(Cl)cc1Cl)c1ccc2cccnc2c1O (stereo not drawn)	7.1µM*	?	6	7	10%	?
Cc1cc(NC(=O)c2noc3c2CCCC3)no1	-46%[14.3 µM]	-2%	31*	22*	52%	13%
CCOC(=O)N1CCC(N(C(=O)Nc2ccc(CC)cc2)C(C)CC)CC1 (stereo not drawn)	-9%	-7%	47	14*	44%	10%
Cc1nn(-c2ccccc2)c2nc(N)c(C#N)c(-c3ccc(O)c(O)c3)c12	?	11µM*	-4	-2	-21%	?
S=C(Nc1cc(Cl)ccc1Oc1ccccc1)N1CCN(c2ccccn2)CC1	?	11µM*	7	-3	-5%	?
CCC(=O)NC(c1cc(Cl)c2cccnc2c1O)C(C)C (stereo not drawn)	.	.	.	.	-25%	.
O=C(Nc1ccccc1)c1ccccc1Oc1ccc(C(F)(F)F)cc1[N+](=O)[O-]	-17%	9%	-13	0	0%	?
CC(=O)N1CCN(c2ccc(NC(=O)c3ccccc3C)cc2)CC1	6%	8%	4	10*	1%	?
O=C(COC(=O)CC1CC2CCC1C2)NCc1ccc(F)cc1 (stereo not drawn)	?	-15%	.	.	-18%	-17%[46.1 µM]
CN(C)c1ccc(C(=O)Nc2nc3c(s2)CCCC3)cc1	?	11µM*	21*	45*	-64%	?
CCn1cnc2cc(NCc3ccccc3Cl)ccc21	5%	-23%	67*	36*	26%	21%
Cc1ccc(C(=O)n2c(=S)nc3ccccn32)cc1	.	.	54*	49*	.	.
COc1cc(-c2nc(-c3ccc(C)nc3OC)no2)cc(OC)c1OC	.	?	-14	-2	.	0%
Cc1ccc(/C(N)=N/OC(=O)Cc2ccccc2)cc1	?	12%	54*	53*	50%	22%
Fc1ccc(CSc2ccc(-c3ccco3)nn2)cc1	-13%	-3%	33*	19*	40%	-1%
Cn1c(CC(=O)NNC(=O)c2cncc(Br)c2)nc2ccccc21	.	17%	.	.	-4%	.
SMILES	LASV entry inh	HCV inh	Shiga inhibitor	CHX counter	FMDV antiviral	MARV entry inh
CC1CCCN(CCCNC(=O)C2CCN(S(=O)(=O)N3CCC4(CC3)OCCO4)CC2)C1 (stereo not drawn)	.	?	-9	-3	-10%	.
COc1cccc(Oc2cncnc2-c2ccc(OC)cc2O)c1	?	-21%	-9	2	1%	?
CCN1C(=O)c2ccccc2S(=O)c2ccc(C(=O)N3CCN(c4ccccc4OC)CC3)cc21 (stereo not drawn)	?	.	.	.	-14%	5%[46.1 µM]
O=C(CSc1ccccc1)NC(=O)NCc1ccccc1	.	5%	5	-1	-3%	-4%
CN(c1ccc(OCC(=O)Nc2ccccc2C(=O)O)cc1)S(=O)(=O)c1ccc(Cl)cc1	3.2µM*	-8%	.	.	-1%	3.5µM*
Cc1ccc(Cl)cc1-n1ncc2c(N3CCCCCC3)ncnc21	?	.	.	.	20µM*	.
CC(C)CNC(=O)C1CCN(Cc2ccc(OCc3ccccc3)cc2)CC1	4%	?	79*	27*	13%	?
COc1ccc(CNc2oc(COc3ccccc3)nc2C#N)cc1	?	?	40*	20*	-13%	2%
O=C(Cc1ccc2c(c1)CCCC2)Nc1ccc2ccccc2c1	?	-7%	+	43*	58%	-11%
O=C(c1ccco1)N1CCN(C(=O)N2c3ccccc3Sc3ccccc32)CC1	?	?	13	-2	.	?
CN(C)CCNC(=O)c1ccc2c(=O)n3c(nc2c1)CCCCC3	25%[46.1 µM]	.	.	.	-18%	-7%[46.1 µM]
CC(OC(=O)Nc1cccc(Cl)c1)C(=O)O (stereo not drawn)	-6%	16%	-5	-6	5%	12%[46.1 µM]
Cc1nn(Cc2ccccc2)c(C)c1NC(=O)CCCn1nc(C)c([N+](=O)[O-])c1C	?	30%	-13	-1	-20%	1%
Cc1nnc2ccc(-c3ccc(NS(=O)(=O)c4ccccc4F)cc3)nn12	-21%	-18%	.	.	0%	3%[46.1 µM]
O=C(NCc1ccccc1)C(c1cccnc1)N(C(=O)c1ccccn1)c1ccccc1F (stereo not drawn)	-9%[46.1 µM]	13%	-8	4	-2%	-3%[46.1 µM]
Cc1ccsc1/C=C1/SC(N2CCOCC2)=NC1=O	25%	0%	42	21	.	29%
CC(NC(=O)c1cc(COc2ccccc2)on1)c1nccs1 (stereo not drawn)	?	0%	75*	28*	13%	?
Cc1c(C(=O)Nc2ccccc2F)sc2nc3n(c(=O)c12)CCC3	-12%[46.1 µM]	0%	95*	45*	12%	.
COc1cc(COc2ccc3c(C)c(Cc4ccccc4)c(=O)oc3c2)cc(OC)c1OC	?	?	-27	-2	?	?
COc1ccc2c(c1)OC[C@H]1[C@H]2N2C(=O)c3cc(OC)ccc3NC(=O)[C@@]2(C)[C@H]1c1ccccc1	.	?	.	.	-29%	.
Cc1ccc(-c2noc(C3CCCN(C(=O)c4c(F)cccc4F)C3)n2)cc1 (stereo not drawn)	25%[14.3 µM]	.	69	29	-27%	-5%
COc1cc(NC(=O)CSc2nc3c(c(=O)[nH]2)CCCC3)cc(OC)c1OC	0%	14%	11	18	-14%	-8%[46.1 µM]
O=C(Nc1ccccn1)c1ccc([N+](=O)[O-])cc1Cl	2%	-2%	35	16*	25%	10%
O=C(Nc1ccc2c(c1)OCCO2)c1cc2ccccc2o1	7.9µM*	22µM*	88*	24*	-35%	4µM*
O=C(c1cc(-c2cccc(Cl)c2)on1)N1CCCC1	?	-14%	71*	18*	33%	-2%[46.1 µM]
CCOc1ccc(-c2nc(CSCC(=O)NC3CCCc4ccccc43)c(C)o2)cc1 (stereo not drawn)	-12%	18µM*	13	6	0%	-15%

Source: PubChem (National Center for Advancing Translational Sciences (NCATS))
